About 83,000 compounds went through this panel and 20% of them were active in at least one assay; those are over-represented in the sample as a whole.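 Treatment: one concentration, 48 hours, 96-well format. Scoring: percent growth, with anything below 10 considered active.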 Calls of active or inactive are those of the source.

The assay relates to A498 renal. As to the kind of experiment: NCI-60 one-dose screen, 48 h (100 = growth as untreated, 0 = no growth, -100 = all killed). To be noted: 10 µM unless noted. The protocol:
Growth inhibition of the A498 human tumor cell line is measured as a screen for anti-cancer activity. Cells are grown in 96 well plates and exposed to the test compound for 48 hours. Compounds are tested at a single concentration, which is 10^-5 M for most compounds. The reported endpoint is percent growth (GI% or GIPRCNT), where numbers from 0 - 100% represent growth inhibition, and numbers from -100% - 0 represent cell death. For example, a value of 40 represents 60% growth inhibition. A value of 0 means no net growth occurred over the course of the experiment. A value of -40 indicates 40% of cells at the beginning of the experiment died by the end of the experiment. A value of -100 means all cells are dead at the end of the experiment.
NCI-60 Human Tumor Cell Lines Screen was performed using the standard one-dose NCI protocol, which is described in more detail at https://dtp.cancer.gov/discovery_development/nci-60/default.htm.
Compounds with GIPRCNT values below 10 were considered active. Activity score was based on GIPRCNT using the following formula: […]
Score is 0 for GIPRCNT values of 100 or above, 50 for GIPRCNT values of 0, and 100 for GIPRCNT values of -100.
Turning to `COc1cc(-c2nn(C(C)(C)C)cc2-c2ccnc(NCCCNS(=O)(=O)c3ccccc3)n2)ccc1Cl`, the growth was 31.2% (inactive). For the molecule `CCC1=Cc2cc(OC)ccc2OC12C=Cc1cc(OC)ccc1O2` (stereo not given), the growth is 3.41% (active). `CCCCc1nc(/C=N/Nc2nc(Nc3ccccc3)nc(Nc3ccc(S(N)(=O)=O)cc3)n2)c(Cl)[nH]1`: the growth is 89.3% (inactive).

With `CC[C@]12C=CCN3CC[C@@]4(c5cc(NC(=O)COc6cc(O)c7c(=O)cc(-c8ccccc8)oc7c6)c(OC)cc5N(C)[C@H]4[C@@](O)(C(=O)OC)[C@@H]1OC(C)=O)[C@@H]32`, the growth is -89.6% (active). Take `CCCn1cnc2c(c1=N)C(c1ccc(OC)cc1)c1sc3c(CC)cccc3c1O2` (stereo not given): the growth is -11.5% (active). `COc1cc(OC)c(/C=C/S(=O)(=O)Cc2ccc(OC)c(NC(=O)CCC(=O)NO)c2)c(OC)c1`: the growth was -20.8% (active).

With `Clc1cccc(/C=N/Nc2nc(N/N=C/c3cccc(Cl)c3Cl)nc(N3CCCCC3)n2)c1Cl`, the growth is 92.5% (inactive). With `Cc1cc(S(=O)(=O)N(C)C)cc(NCC(=O)NC(=O)NCC(C)C)c1C` the figure was 51.7% (inactive). With `O=[N+]([O-])c1cc(/C=N/Nc2nc(N/N=C/c3ccc(Cl)c([N+](=O)[O-])c3)nc(N3CCCCC3)n2)ccc1Cl`, the growth was 108% (inactive). With `CC(=O)c1cc(C(=O)c2ccc(Br)cc2)n2cc(C)cc(C)c12`, the growth is 76.8% (inactive).

Regarding `O=C1CCCc2nc(Nc3ccc(S(=O)(=O)Nc4ccc([N+](=O)[O-])cc4)cc3)ncc21`, the growth is 94.7% (inactive). For `Cc1cccc2c3c(sc12)C(c1ccc(Cl)cc1)c1c(nc(CC(=O)Nc2ccccc2)[nH]c1=O)O3` (stereo not given), the growth is 41.5% (inactive). Take `C/C(=N\O)[C@H]1C[C@]23CC[C@]4(C)[C@H](CC[C@@H]5[C@@]6(C)CC/C(=N/O)C(C)(C)[C@@H]6CC[C@]54C)[C@H]2[C@H](C)C1(C)OC3`: the growth is 72% (inactive). With `CCN(CC)CCn1c2ccc(O)cc2c2sc3cc(OC)ccc3c(=O)c21` the figure was 73.3% (inactive); with `COc1cc2oc(-c3cccc(C(=O)N[C@@H](CC(C)C)C(=O)OC(C)(C)C)c3)cc(=O)c2c(OC)c1OC`, 96.7% (inactive); with `COc1cccc(N2CCN(c3ncnc4c3[nH]c3ccc(F)cc34)C[C@H]2C)c1`, 37% (inactive). Take `CCOc1ccc(C(=O)Nc2ncc(Cc3ccc(F)cc3)s2)cc1`: the growth was 13.9% (inactive).

On to `CCc1cccc2c3c(sc12)C(c1ccc(Cl)cc1)C(C#N)=C(/N=C/c1ccc(Cl)cc1)O3` (stereo not given), for which the growth was -4.9% (active). Regarding `O=C(CSc1nnc(-c2ccc(Cl)cc2)n1-c1ccccc1)Nc1cccc(Cl)c1`, the growth was 95.9% (inactive).

With `CCCCCc1ccc(S(=O)(=O)Nc2cccc(-c3csc(NC(=O)CCCCCN4CCN(CCO)CC4)n3)c2)cc1`, the growth was 76.8% (inactive).

`O=C(NCc1ncc[nH]1)c1ccc(-c2nc3ccc4[nH]ncc4c3c3c2CCCC3)cc1`: the growth is -13.7% (active).

For the molecule `O=S(=O)(NCCCNc1nccc(-c2[nH]c(-c3ccccc3)nc2-c2ccc(Cl)c(O)c2)n1)c1ccc(Br)cc1`, the growth is 65.4% (inactive). Turning to `O=S(=O)(Oc1ccc(-c2nnc(Nc3ccccc3)s2)cc1)C(F)(F)C(F)(F)C(F)(F)C(F)(F)C(F)(F)C(F)(F)F`, the growth was 99.5% (inactive).

In the case of `CCOC(=O)C(=O)/C(=C\c1ccc(Cl)cc1)C(=O)N1C(=S)NC(=O)C1CC(C)C` (stereo not given), the growth is 102% (inactive). Consider `CCCn1cnc2c(c1=N)C(c1ccc(OC)cc1)c1sc3c(C)cccc3c1O2` (stereo not given), for which the growth was -21.4% (active). With `NC(N)=Nc1ccc(Oc2cccc(Nc3ccc(Br)c(C(F)(F)F)c3)c2)cn1` the figure was -25.1% (active). With `NC(N)=Nc1ccc(Oc2cccc(NC(N)=Nc3ccc(I)cc3F)c2)cc1` the figure was 86.8% (inactive); with `COc1ccc(/C=N/NC2=NC3C(S2)N(C)C(=O)N3C)cc1` (stereo not given), -17.5% (active). Next, `O=C(CNc1nc(-c2cccc([N+](=O)[O-])c2)cs1)Nc1cccc(Cl)c1`: 93% (inactive); `NS(=O)(=O)c1ccc(Nc2nc(N/N=C/c3c[nH]c4ccccc34)nc(Nc3ccccc3)n2)cc1`: 51.2% (inactive). For the molecule `Cc1ccc2c(c1)C13C(=C2Br)CCCN1C(=O)c1ccccc13` (stereo not given), the growth was 92.4% (inactive).

For the molecule `CS(=O)(=O)Nc1cc(-c2ccc3ncc(C#N)c(NCc4ccccc4)c3c2)cnc1Cl`, the growth is -57.2% (active).

In the case of `O=C(NNc1nc2cc(F)ccc2n2c(CN3CCCC3)ccc12)c1cnccn1`, the growth is -1.87% (active). Next, `NS(=O)(=O)c1ccc(Nc2nc(N/N=C/CCc3ccccc3)nc(Nc3ccccc3)n2)cc1`: 86.4% (inactive); `NC(N)=Nc1ccc(Oc2ccc(Nc3ccc(Cl)c(C(F)(F)F)c3)cc2)cc1`: 68.3% (inactive). Consider `O=S(=O)(NCCNc1nccc(-n2cnc3ccccc32)n1)c1ccc(Cl)cc1`, for which the growth was 84.8% (inactive). With `COc1cc(Cn2cc3c(c2)-c2onc(CN4CCCC4)c2CC3)cc(OC)c1OC` the figure was 94.4% (inactive); with `NS(=O)(=O)c1ccc(Nc2nc(SCc3ccccc3)nc3ccccc23)cc1`, 48.5% (inactive). In the case of `CCCCCc1ccc(S(=O)(=O)Nc2cccc(-c3csc(NC(=O)CN4CCN(CCO)CC4)n3)c2)cc1`, the growth is 81% (inactive). With `CC1=CC(=O)C2=C(C)CC(OC(=O)CCc3ccccc3)[C@@H]3[C@H](OC(=O)[C@@H]3C)[C@@H]12` (stereo not given in full) the figure was 82.4% (inactive).

The values above are taken from PubChem BioAssay (NCI).
